Laboratory results from PubChem BioAssay AID1159580 (chemical genetic matrix, 2015).
The whole screen tested about 5,500 compounds, of which about 2,000 (36%) were called active. Roughly 18% stayed inconclusive and do not appear here. No stated cut-off is given here; in the data, active means normalized growth mostly below about 0.91 (no sharp cut-off); inconclusive means no clear call, values can overlap the other calls; inactive means mostly above about 0.92. Some of the results follow.

Test: chemical genetic growth profiling, strain panel (AID 1159580);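 further: tested at 20 µM; growth read once vehicle control cultures reached saturation at 30 °C; 1 = growth at the plate median or of vehicle wells; lower values mean less growth of the strain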
Conditions: S. cerevisiae deletion strains, growth OD
[1] = locus YAR019C, strain CDC15, hits give low values
[2] = locus YBL105C, strain PKC1, hits give low values
[3] = locus YBR135W, strain CKS1, hits give low values
[4] = locus YBR136W, strain MEC1, hits give low values
[5] = locus YBR160W, strain CDC28, hits give low values
[6] = locus YDL017W, strain CDC7, hits give low values
[7] = locus YDL028C, strain MPS1, hits give low values
[8] = locus YDL108W, strain KIN28, hits give low values
[9] = locus YDL132W, strain cdc53, hits give low values
[10] = locus YDL214C, strain PRR2, hits give low values
[11] = locus YDR052C, strain DBF4, hits give low values
[12] = locus YDR054C, strain cdc34, hits give low values
[13] = locus YDR226W, strain ADK1, hits give low values
[14] = locus YDR477W, strain SNF1, hits give low values
[15] = locus YER123W, strain YCK3, hits give low values
[16] = locus YER133W, strain GLC7, hits give low values
[17] = locus YFL009W, strain cdc4, hits give low values
[18] = locus YFL029C, strain CAK1, hits give low values
[19] = locus YFR003C, strain YPI1, hits give low values
[20] = locus YFR019W, strain FAB1, hits give low values
[21] = locus YFR028C, strain CDC14, hits give low values
[22] = locus YGR040W, strain KSS1, hits give low values
[23] = locus YGR052W, strain FMP48, hits give low values
[24] = locus YGR092W, strain DBF2, hits give low values
[25] = locus YHR030C, strain SLT2, hits give low values
[26] = locus YHR079C, strain IRE1, hits give low values
[27] = locus YHR082C, strain KSP1, hits give low values
[28] = locus YHR205W, strain SCH9, hits give low values
[29] = locus YIL147C, strain SLN1, hits give low values
[30] = locus YJL095W, strain BCK1, hits give low values
[31] = locus YJL128C, strain PBS2, hits give low values
[32] = locus YJL157C, strain FAR1, hits give low values
[33] = locus YJR016C, strain ILV3, hits give low values
[34] = locus YJR066W, strain TOR1 (second series), hits give low values
[35] = locus YJR066W, strain TOR1, hits give low values
[36] = locus YKL048C, strain ELM1, hits give low values
[37] = locus YKL067W, strain YNK1, hits give low values
[38] = locus YKL101W, strain HSL1, hits give low values
[39] = locus YKL193C, strain SDS22, hits give low values
[40] = locus YKL203C, strain TOR2, hits give low values
[41] = locus YLR113W, strain HOG1, hits give low values
[42] = locus YLR133W, strain CKI1, hits give low values
[43] = locus YLR403W, strain SFP1, hits give low values
[44] = locus YML070W, strain DAK1, hits give low values
[45] = locus YMR001C, strain CDC5, hits give low values
[46] = locus YMR205C, strain PFK2 (second series), hits give low values
[47] = locus YMR277W, strain FCP1, hits give low values
[48] = locus YNL006W, strain LST8, hits give low values
[49] = locus YNL020C, strain ARK1, hits give low values
[50] = locus YNL161W, strain CBK1, hits give low values
[51] = locus YNL183C, strain NPR1, hits give low values
[52] = locus YNL207W, strain RIO2, hits give low values
[53] = locus YNL222W, strain SSU72, hits give low values
[54] = locus YNL307C, strain MCK1 (second series), hits give low values
[55] = locus YOL078W, strain AVO1, hits give low values
[56] = locus YOL136C, strain PFK27, hits give low values
[57] = locus YOR061W, strain CKA2, hits give low values
[58] = locus YOR119C, strain RIO1, hits give low values
[59] = locus YOR231W, strain MKK1, hits give low values
[60] = locus YOR329C, strain SCD5, hits give low values
[61] = locus YPL031C, strain PHO85, hits give low values
[62] = locus YPL153C, strain RAD53, hits give low values
[63] = locus YPL204W, strain HRR25, hits give low values
[64] = locus YPL209C, strain IPL1, hits give low values
[65] = locus YPL256C, strain CLN2, hits give low values
[66] = locus YPR025C, strain CCL1, hits give low values
[67] = locus YPR106W, strain ISR1, hits give low values
[68] = locus YPR111W, strain DBF20, hits give low values
[69] = strain NNK1, hits give low values
[70] = strain TSCII, hits give low values

Measured: normalized growth

COc1ccccc1C(C[N+](=O)[O-])c1c(N)n(C)c(=O)n(C)c1=O (stereo unspecified)
active: [10] 0.583 | [14] 0.555 | [15] 0.374 | [16] 0.602 | [20] 0.263 | [22] 0.643 | [23] 0.512 | [24] 0.443 | [25] 0.302 | [26] 0.401 | [27] 0.559 | [28] 0.21 | [30] 0.33 | [32] 0.593 | [34] 0.133 | [35] 0.369 | [36] 0.654 | [37] 0.612 | [38] 0.621 | [40] 0.61 | [41] 0.382 | [42] 0.616 | [43] 0.49 | [44] 0.527 | [46] 0.679 | [49] 0.688 | [51] 0.381 | [54] 0.151 | [56] 0.485 | [58] 0.641 | [59] 0.468 | [61] 0.467 | [62] 0.546 | [63] 0.603 | [65] 0.348
inactive: [1] 0.942 | [2] 0.955 | [3] 0.954 | [4] 0.945 | [5] 0.953 | [6] 0.958 | [7] 0.948 | locus YDL101C, strain DUN1, hits give low values 0.916 | [8] 0.945 | [9] 0.953 | [11] 0.962 | [12] 0.945 | [13] 0.954 | [17] 0.96 | [18] 0.933 | [19] 0.953 | [21] 0.956 | [29] 0.953 | [31] 0.941 | [33] 0.962 | [39] 0.963 | [45] 0.946 | [47] 0.956 | [48] 0.957 | [50] 0.957 | [52] 0.954 | [53] 0.956 | [55] 0.956 | [57] 0.678 | [60] 0.956 | [64] 0.95 | [66] 0.958 | [67] 0.961 | [68] 0.966 | [69] 0.953 | [70] 0.941

COc1ccccc1N1CCN(CCCNc2c(C)c(=O)n(C)c(=O)n2C)CC1
inactive: locus YAL013W, strain DEP1, hits give low values 1.02 | locus YAL040C, strain CLN3, hits give low values 0.984 | locus YCL061C, strain MRC1 (second series), hits give low values 0.998 | locus YDR150W, strain NUM1, hits give low values 1 | locus YDR363W, strain ESC2, hits give low values 1.01 | locus YER002W, strain NOP16, hits give low values 0.999 | locus YGR229C, strain SMI1, hits give low values 1.04 | locus YJR075W, strain HOC1, hits give low values 1.01 | locus YMR307W, strain GAS1, hits give low values 1.02 | locus YNL128W, strain TEP1, hits give low values 1 | locus YNL175C, strain NOP13, hits give low values 0.976 | locus YNL197C, strain WHI3, hits give low values 0.985 | locus YNL224C, strain SQS1, hits give low values 0.995 | locus YNL322C, strain KRE1, hits give low values 0.987 | locus YOR083W, strain WHI5 (second series), hits give low values 0.978

CC1(C)C/C(=N/Nc2ccc(C(F)(F)F)cc2)c2cc(C(C)(C)C)c(O)c(O)c2O1
active: [10] 0.481 | [14] 0.6 | [15] 0.375 | [20] 0.436 | [22] 0.635 | [23] 0.347 | [24] 0.214 | [25] 0.246 | [26] 0.29 | [27] 0.314 | [28] 0.0779 | [30] 0.283 | [31] 0.129 | [34] 0.355 | [35] 0.36 | [36] 0.275 | [37] 0.532 | [38] 0.204 | [41] 0.199 | [42] 0.419 | [44] 0.426 | [46] 0.364 | [49] 0.375 | [51] 0.302 | [54] 0.116 | [56] 0.427 | [57] 0.243 | [58] 0.534 | [59] 0.277 | [61] 0.576 | [62] 0.436 | [63] 0.535 | [65] 0.243 | [67] 0.421 | [68] 0.319 | [69] 0.434
inactive: [1] 0.989 | [2] 0.978 | [3] 0.977 | [4] 0.978 | [5] 0.976 | [6] 0.976 | [7] 0.96 | [8] 0.976 | [9] 0.977 | [11] 0.975 | [12] 0.968 | [13] 0.988 | [16] 0.896 | [17] 0.979 | [18] 0.978 | [19] 0.981 | [21] 0.98 | [29] 0.975 | [32] 0.896 | [33] 0.991 | [39] 0.973 | [40] 0.731 | [43] 0.865 | [45] 0.98 | [47] 0.977 | [48] 0.975 | [50] 0.976 | [52] 0.976 | [53] 0.995 | [55] 0.975 | [60] 0.983 | [64] 0.983 | [66] 0.981 | [70] 0.986
